Six1-Eya2 blk – Six1/Eya2 interaction inhibition | AID 651725 | AlphaScreen GST-Six1/His-Eya2 binding, biochemical; stronger effect = lower value | activity change, % (concentration not given with the values) | 0.56% of 360,000 active; in the data active = activity change below about -65%; inconclusive = mostly about -30% to -63%
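AlphaScreen luminescence read after one hour at 37 °C in darkness. Pin-transferred compounds met GST-Six1 and His-Eya2 protein (5X stock 250 nM/500 nM) plus glutathione donor and Ni-chelate acceptor beads (5X, 50 ug/mL).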
TDP1 cell CPT – growth inhibition of DT40 Tdp1-/-;hTDP1 cells with camptothecin (screen for TDP1 inhibitors); chicken DT40 Tdp1-/-;hTDP1 cells + 20 nM CPT, ATP luminescence, 48 h; Potency, µM (titrated, usually from 46.2 µM), for the others: top-dose activity change, negative = growth inhibition, hits mostly inhibitors; 12% of 420,000 active; AID 686979; note: potency is the fitted concentration of half-maximal effect; nearly all actives have a fitted effect of over 55% in size
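Chicken DT40 Tdp1-/- cells stably complemented with human TDP1 were seeded at 400 cells/well in medium containing 20 nM camptothecin, exposed to pin-transferred compounds, and grown at 37 °C for at least 48 hr. Viability was read as ATP luminescence.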
TDP1 inh – blocks human tyrosyl-DNA phosphodiesterase 1 | Q9NUW8 | recombinant TDP1, AlphaScreen DNA substrate cleavage | Potency, µM (top dose mostly 130 µM), for inactives: at the top dose activity change, negative = inhibition, hits mostly inhibitors | 0.28% of 350,000 active; note: potency is the fitted concentration of half-maximal effect; nearly all actives have a fitted effect of over 40% in size
Target sequence (Q9NUW8 whole entry, looked up): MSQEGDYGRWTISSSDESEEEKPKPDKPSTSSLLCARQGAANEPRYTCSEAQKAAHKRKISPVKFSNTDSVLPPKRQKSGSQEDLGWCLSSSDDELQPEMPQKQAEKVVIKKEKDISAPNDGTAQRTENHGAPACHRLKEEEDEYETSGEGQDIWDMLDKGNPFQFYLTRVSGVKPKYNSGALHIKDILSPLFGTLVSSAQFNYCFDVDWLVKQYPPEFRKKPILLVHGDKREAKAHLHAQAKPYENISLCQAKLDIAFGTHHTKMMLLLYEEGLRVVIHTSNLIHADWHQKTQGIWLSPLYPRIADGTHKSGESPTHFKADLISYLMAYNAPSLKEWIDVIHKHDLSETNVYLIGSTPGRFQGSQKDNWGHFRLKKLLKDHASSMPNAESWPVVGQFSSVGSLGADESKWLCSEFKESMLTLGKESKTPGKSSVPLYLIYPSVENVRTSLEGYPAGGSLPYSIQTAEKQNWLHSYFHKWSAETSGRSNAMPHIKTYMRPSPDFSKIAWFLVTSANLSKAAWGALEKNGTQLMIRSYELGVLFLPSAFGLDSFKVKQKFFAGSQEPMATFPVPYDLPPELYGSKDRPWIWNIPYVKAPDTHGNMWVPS
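Signal: AlphaScreen proximity between streptavidin donor and anti-FITC acceptor beads on intact substrate. Reaction: Tdp1 1 nM, substrate 15 nM final, 5 min RT after 15 min compound preincubation.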
TDP1 cell noCPT – qHTS for Inhibitors of human tyrosyl-DNA phosphodiesterase 1 (TDP1): qHTS in cells in absence of CPT; DT40 Tdp1-/- hTDP1 cells, no CPT, ATP luminescence, 48 h; Potency, µM (top dose mostly 46.2 µM), for inactives: top-dose activity change, negative = growth inhibition, most hits filed as inhibitors; 15% of 420,000 active; AID 686978, 2013; note: potency is the fitted concentration of half-maximal effect; nearly all actives have a fitted effect of over 55% in size
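Cells were dispensed at 400 per well, compounds added by pin tool, plates incubated ≥48 hr at 37 °C, then CellTiter-Glo added for 30 min at room temperature before luminescence reading. Line: DT40 Tdp1-/- complemented with hTDP1; camptothecin omitted.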
CtBP-E1A blk – inhibitors of CtBP/E1A interaction. AlphaScreen GST-E1A/His-CtBP binding, 1536-well; stronger effect = lower value. activity change, % (concentration not given with the values). 0.49% of 340,000 active; in the data active = activity change below about -65%; inconclusive = mostly about -30% to -63%
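Homogeneous bead-based format: GST-tagged E1A captured on glutathione donor beads, His-tagged CtBP on nickel acceptor beads; compounds precede bead addition by 2 h at 37 °C.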
IL-1B inflam inh – inflammasome signaling inhibition, IL-1 beta readout | activity change, % at 57.5 µM | 4.7% of 360,000 active | THP-1 LPS/ATP IL-1B secretion, AlphaLISA, 16 h; stronger effect = lower value; in the data active = activity change below about -50%; inconclusive = mostly about -30% to -49%
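Secreted IL-1B measured by AlphaLISA bead assay after 16 h compound exposure of THP-1 cells; compounds (final up to 57.5 uM) added 1 h before LPS (250 ng/mL) and ATP (1.25 mM) stimulation; lower signal means less secretion.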
Starred values were filed as active, the others as inactive; ? = inconclusive; nt = no result given; [ ] = remark or other dose. In the library only some 18% were active in any assay of this set; here they are far more common. Unless noted, calls come from the whole dose curve; as a rule, active = well fitted curve in the direction sought with a large enough effect; inconclusive = small, poorly fitted or top-dose-only effect, or another doubt; inactive = no such curve, though single readings can be large; an effect the other way counts as inactive or inconclusive. % is set by controls: 0 for no effect and ±100 for the full control effect.

SMILES	Six1-Eya2 blk	TDP1 cell CPT	TDP1 inh	TDP1 cell noCPT	CtBP-E1A blk	IL-1B inflam inh
CCCN1CCN(CCCNC(=O)c2ccc3c(c2)NC(=O)c2ccccc2S3)CC1	0	-15%	1%	-17%	nt	-8
Cc1ccc(-n2c(SCC(=O)NCc3ccccc3)nc3c([nH]c4ccccc43)c2=O)cc1	nt	?	0%	-29%	nt	nt
C=CCOC(=O)c1[nH]c2c(c1C)C(=O)CC(c1cc(OC)c(OC)c(OC)c1)C2 (centres undefined)	-8	21µM*	0%	7.3µM*	-3	?
CCOc1cccc(/C=N/Nc2ccc(S(=O)(=O)N(CC)CC)cn2)c1O	-11	0.16µM*	8%	0.58µM*	-19	52
CC(=O)Nc1ccc(NC(=O)Nc2cccc(Cl)c2)cc1	3	-27%	nt	-8%	-2	-2
COc1cccc(-n2c(SCC(=O)Nc3c(C)cc(C)cc3C)nc3c([nH]c4ccccc43)c2=O)c1	nt	12µM*	-2%	13µM*	nt	nt
CC(=O)Nc1ccc(NC(=O)C2Cc3c(-c4ccco4)ccnc3O2)cc1 (centres undefined)	0	?	nt	-28%	0	-18
COCCNC(=O)c1ccc(CS(=O)(=O)c2ccccc2)o1	21	18µM*	-1%	16µM*	6	10
O=C(Nc1ccccc1)c1cccc(S(=O)(=O)Nc2cccc(F)c2)c1	nt	?	9%	26µM*	nt	nt
CC(=O)N1CCSc2ccc(S(=O)(=O)Nc3ccccc3C)cc21	0	?	6%	-45%	-16	-57*
Cc1cc(=O)n2c3ccccc3n(CC(O)CN3CCN(CCO)CC3)c2c1C#N (centres undefined)	3	-2%	0%	-25%	-3	?
Cc1ccc(S(=O)(=O)CCC(=O)Nc2ccc(OC(F)(F)F)cc2)cc1	nt	21µM*	-1%	?	nt	nt
CC(N=c1ccccn1C(=O)Nc1cccc(C(F)(F)F)c1)c1ccco1 (centres undefined)	4	-8%	0%	-10%	0	-7
Cc1cc(C)c(S(=O)(=O)Nc2c(C)[nH]c(=O)[nH]c2=O)c(C)c1	-2	16µM*	6%	23µM*	10	1
CC(C)Oc1cccc(C(=O)C2CCCN(C(=O)c3ccsc3)C2)c1 (centres undefined)	5	1%	nt	-1%	nt	4
COc1cccc2cc(CC(=O)c3ccc(C)c(C)c3)c(=O)oc12	-6	-2%	nt	-3%	nt	?
COc1cc(NC(=O)CC(C)S(=O)(=O)c2cc3c(cc2C)NC(=O)CO3)cc(OC)c1OC (centres undefined)	-1	-4%	1%	24%	-9	2
CCc1nc2ccc(C(=O)N(C)Cc3ccccc3)cn2c1N(C)CCCc1ccccc1	-5	?	nt	13µM*	-9	-26
Cc1ccc(S(=O)(=O)N2CCC(=O)N([C@H](COCc3cccc(C)c3)Cc3ccccc3)CC2)cc1	nt	nt	4%	nt	nt	nt
COc1ccc(C(=O)NCC(c2ccc(Cl)cc2)N2CCCCC2)cc1 (centres undefined)	nt	15µM*	-4%	12µM*	nt	nt
CCOc1ccc(CN2CCN(Cc3c(C)nn(CC)c3C)CC2CCO)cc1 (centres undefined)	1	-16%	-5%	-26%	-1	17
CC(=O)c1c(C)[nH]c(C(=O)NNC(=O)c2ccc(C)cc2)c1C	3	-1%	nt	5%	3	-6
Fc1ccc(-c2cc(-c3ccc(F)cc3)c3c(n2)-c2cc(F)ccc2OC3)cc1	nt	?	2%	-21%	nt	nt
CCCCN(C(=O)CSc1nnc(-c2ccc(OC)cc2)n1CC)c1c(N)n(Cc2ccccc2)c(=O)[nH]c1=O	5	-4%	-1%	-19%	-11	-60*
CCOC(=O)c1ccc(NC(=O)c2ccc3c(c2)CCN3S(=O)(=O)c2ccc(Cl)cc2)cc1	nt	7.3µM*	0%	?	nt	nt
CCCCN1C(=O)C(NC(C)=O)c2cc(Br)ccc21 (centres undefined)	4	?	0%	21µM*	0	17
CCOC(=O)C(/C=C(\C#N)C(=O)OCC)=C(/N)N1CCN(c2ccc(Cl)cc2)CC1	-17	-15%	2%	16µM*	-15	-8

Assay outcomes: PubChem, National Center for Advancing Translational Sciences (NCATS)
